# High-throughput results: PubChem, several laboratories
# In the library only some 0.99% were active in any assay of this set; here they are far more common.
# SKBR3 24h inh: SK-BR-3 proliferation inhibitors; SK-BR-3 viability, CellTiter-Glo ATP luminescence, 24 h; stronger effect = lower value; viability, % at 10 µM; actives 0.47% (n = 41,000);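 active = viability at or below the median of all test compounds minus 3 SD, in both replicates if run twice, cut at about 45% in these data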;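 note: 100% = median untreated cell wells and 0% = median positive control drug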
# Cdc25B inh: inhibitors of human Cdc25B phosphatase; P30305; recombinant Cdc25B, OMFP fluorescence Ex485/Em525; inhibition, %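 (compounds tested at 10 µM final in the well)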; AID 368; actives 0.1% (n = 65,000); in the data active = inhibition above about 50%
# DUSP1 inh: blocks human MKP-1 phosphatase activity; P28562; recombinant MKP-1, OMFP hydrolysis fluorescence; inhibition, %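 (compounds tested at a single concentration somewhere between 10 and 100 µM)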; actives 0.15% (n = 65,000); AID 374;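 active = inhibition above about 50%, limit read from the data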;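 note: 0% = DMSO max control wells and 100% = wells with enzyme stopped by NaOH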
# Target sequence (P28562 whole entry, looked up): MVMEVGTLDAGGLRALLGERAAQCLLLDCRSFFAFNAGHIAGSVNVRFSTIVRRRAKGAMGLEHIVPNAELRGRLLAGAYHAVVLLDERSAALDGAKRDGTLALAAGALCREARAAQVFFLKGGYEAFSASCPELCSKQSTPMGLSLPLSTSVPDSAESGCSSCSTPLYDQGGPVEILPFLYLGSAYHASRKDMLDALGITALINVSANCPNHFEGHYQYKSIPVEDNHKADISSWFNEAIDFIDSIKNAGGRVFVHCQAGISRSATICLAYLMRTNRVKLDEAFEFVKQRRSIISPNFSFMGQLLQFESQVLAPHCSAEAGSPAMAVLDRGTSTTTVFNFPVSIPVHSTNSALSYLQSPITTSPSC
# Hsp90 inh: displaces geldanamycin probe from tumor Hsp90 | P07900 | NCI-N417 lysate Hsp90, Cy3B-geldanamycin FP displacement | inhibition, % at 30 µM | actives 0.35% (n = 64,000);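 active = inhibition above 50%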;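 note: 0% = tracer plus lysate wells and 100% = tracer alone without lysate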
# PKA inh: PKA (human) kinase inhibition. inhibition, % at 6 µM. actives 0.1% (n = 65,000). PKA Kemptide phosphorylation, Kinase-Glo ATP luminescence. P17612;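 active = inhibition above the screen-wide mean inhibition plus 3 SD, cut at about 21% in these data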
# ROCK2 blocker: ROCK2 (human) kinase inhibition | actives 0.35% (n = 60,000) | O75116 | inhibition, % at 6 µM | purified ROCK2, Kinase-Glo ATP depletion luminescence;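 active = inhibition above the screen-wide mean inhibition plus 3 SD, cut at about 18% in these data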;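 note: plate controls were DMSO wells for no effect and Y-27632 control wells after no-enzyme background subtraction for full effect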
# Redox 05 DTT: redox cycling H2O2 generation, Cdc25B counter-screen. EC50, µM. actives 50% (n = 30). shares compounds with Cdc25B inh. cell-free redox cycling H2O2 generation, 0.5 mM DTT; in the data active = EC50 below about 30 µM
# Redox H2O2 1DTT: redox cycling H2O2 generation, Cdc25B counter-screen. EC50, µM. cell-free redox cycling H2O2 generation, 1 mM DTT. 30 tested, under 10 active. shares compounds with Cdc25B inh; in the data active = EC50 below about 50 µM
# Redox cycler: counter-screen for MKP-1 and MKP-3 probes: redox cycling H2O2 generation | shares compounds with DUSP1 inh | DTT, phenol red/HRP | EC50, µM | 60 tested, under 10 active; call rule not given here
# The depositor's hits bear a star; i = inactive; / = not tested or not shown.
SMILES,SKBR3 24h inh,Cdc25B inh,DUSP1 inh,Hsp90 inh,PKA inh,ROCK2 blocker,Redox cycler,others
Cc1ccc(/C=C/C2=Cc3c(sc(NC(=O)CSc4n[nH]c(N)n4)c3C#N)C(C)(C)C2)o1,/,34,69*,-21,8,5,>50,
O=C(O)CCC(C(=O)O)N1C(=O)c2ccccc2C1=O (stereo not given),/,/,/,1,/,/,/,
CCS(=O)(=O)N1Cc2ccccc2CC1C(=O)N1CCN(c2cccc(C)c2C)CC1 (stereo not given),/,-2,32,-6,11,7,/,
O=Nc1c2nc3ccccc3n(O)c-2c2ccccc12,82,-2,-2,-7,9,3,/,
COc1ccc(-c2cc3nc(C4CCN(C(=O)OC(C)(C)C)CC4)c(C(=O)O)cn3n2)cc1,/,-4,65*,0,4,4,>50,
CCc1c(C)[nH]c2ccccc2c1=O,100,11,-4,0,-2,-5,/,
COc1c2occc2cc2ccc(=O)oc12,107,-9,18,-3,4,11,/,
N#Cc1c(NC(=O)c2ccc(Br)o2)n(-c2ccccc2)c2nc3ccccc3nc12,76,8,23,44,-2,-1,>50,
O=C1c2ccccc2-c2onc3ccc(NCCCn4ccnc4)c1c23,82,6,25,140*,10,4,>50,
[O-]/[N+](=C\c1ccc(OC(F)F)cc1)c1ccccc1,108,73*,65*,2,7,9,>50,Redox 05 DTT=>50;Redox H2O2 1DTT=>50
CNC(=O)C1CCCN1S(=O)(=O)c1ccc(OC)cc1 (stereo not given),81,0,-11,-11,11,7,/,
CCc1ccc2[nH]c(=O)c(C(c3nnnn3CC3CCCO3)N3CCN4CCCC4C3)cc2c1 (stereo not given),76,-3,2,-5,-6,-4,/,
O=C1Nc2ccccc2SC(c2ccccc2)C1O (stereo not given),/,21,58*,0,13,8,>50,
Cc1cccc(N2CCN(C(=O)CCn3c(=O)[nH]c4ccccc4c3=O)CC2)c1C,/,-25,19,-1,8,5,/,
COC(=O)c1ccccc1NC(=O)CN1C(=O)C2CCCN2c2ncc(Cl)cc21 (stereo not given),/,5,50*,-19,1,-3,>50,
Cc1ccc(C)n1-c1cccc(C(=O)O)c1,99,21,50*,0,0,-1,>50,
Cc1ccc(-c2csc(NC(=O)c3ccno3)n2)cc1,/,23,53*,-13,-4,/,>50,
CCC(CO)n1cnnc1-c1ccncc1 (stereo not given),/,-11,-1,-6,11,10,/,
COc1ccc2noc3c2c1C(=O)c1ccccc1-3,/,97*,79*,39,14,6,>50,Redox 05 DTT=27*;Redox H2O2 1DTT=>50
O=C1C(C2=C(O)c3ccccc3C2=O)=Nc2ccccc21,/,23,91*,57*,2,5,>50,
COc1cc(-c2nnc(SCC(=O)Nc3cc(C)on3)n2C)cc(OC)c1O,86,-7,-15,6,-6,1,/,
CCOC(=O)c1c(NC(=O)CSc2n[nH]c(N)n2)sc(CC)c1C,/,-9,33,-4,5,4,/,
Cc1ccc(NC2=NC(c3ccco3)n3c(nc(C)cc3=O)N2)c(C)c1 (stereo not given),90,9,15,-2,4,4,/,
COc1ccc(N2CCN(CCCNC(=O)c3cc4sccc4n3C)CC2)cc1,/,-8,-1,-2,10,-9,/,
[O-]/[N+](=C\c1ccncc1)c1ccccc1,/,64*,64*,26,5,6,i,Redox 05 DTT=>50;Redox H2O2 1DTT=>50
CCOc1cc(/C=C(/C#N)c2ccc(F)cc2)ccc1OCc1ccc(C(=O)O)o1,91,-4,54*,-9,2,-2,>50,
COC(=O)c1c(-c2cc(OC)c(OC)c(OC)c2)c2ccnc(OCc3ncccn3)c2c(=O)n1Cc1ccnc(C)c1,/,/,/,3,/,/,/,
Cc1c(N=c2c(=O)c3ccccc3c2=O)c(=O)n(-c2ccccc2)n1C,86,98*,88*,80*,-3,4,>50,Redox 05 DTT=13*;Redox H2O2 1DTT=41*
